Experimental findings from PubChem BioAssay (EPA / NIEHS) are described below.

As a reminder, the AC50 is the concentration giving half of the maximal activity seen.

Each structure is given as a SMILES string. The source made the active and inactive calls. Rule for the calls: active = hit-call score of the fitted dose curve at least 0.9, where 1 is the maximum; inactive = score below 0.9.

Read-out in the assay: flavin-containing dimethylaniline monooxygenases 3 (FMO3), FMO3 (gene 2328)
As to the kind of experiment: LTEA_HepaRG_FMO3: Life Technologies and Expression Analysis (LTEA) Assay for flavin-containing dimethylaniline monooxygenases 3 (FMO3) using HepaRG (AID 2283453).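 For AC50: FMO3 transcript by TaqMan qRT-PCR normalized to ACTB GAPDH and POLR2A.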 To be noted: mRNA level, 48 h; actives raise or lower the signal. The method, then: LTEA_HepaRG is a cell based, multiplexed-readout assay that uses HepaRG, a human liver cell line, with measurements taken at 48 hours after chemical dosing on a 96-well plate.LTEA_HepaRG_FMO3 is one of 102 assay component(s) measured in the LTEA HepaRG cell culture assay. It is a marker of NR mediated metabolism.Data from the assay component LTEA_HepaRG_FMO3 was analyzed into 1 endpoint. This assay endpoint, LTEA_HepaRG_FMO3, was analyzed with bidirectional fitting relative to DMSO as the negative control and baseline of activity. Using a type of inducible reporter, measures of mRNA induction for gain or loss-of-signal activity can be used to understand regulation of transcription factor activity. To generalize the intended target to other relatable targets, this assay endpoint is annotated to the oxidoreductase intended target family, where the subfamily is […].
A total of 1060 chemcials from the ToxCast library were tested in eight-point concentration-response experiments. Cell culture and cytotoxicity assays were conducted at Thermo Fisher Scientific's Custom Services facility (Madison, WI). A single lot of human HepaRG cells (Thermo Fisher Scientific, Frederick, MD) was used for the cell culture experiments. 96-well format collagen type I coated plates of human HepaRG cells were prepared using established methods. Briefly, cryopreserved HepaRG cells were thawed, plated at a density of approximately 100,000 cells/well in HepaRG Thaw, Plate, and General Purpose media (HPRG770, Thermo Fisher Scientific), and incubated for 48 hours. 0.5% DMSO was selected as vehicle control to balance the requisite need of DMSO in HepaRG cultures to maintain differentiation (for example, baseline metabolism, proportions of hepatocytes vs. cholangiocytes), while enabling further hepatic receptor pathway activation (for example, PXR and CAR) in response to chemical exposure. 48 hours after plating, the culture medium was replaced with HepaRG Serum-Free Incudtion Media. Cells were exposed to each test chemical in duplicate and maintained in CO2 incubators for another 48 hours. Chemical plates were thawed to room temperature and 200x concentrations of treatment groups were prepared. 8-point conentration-reponse curves were made with the highest exposure at 100 uM, followed by half-log dilutions, all in 0.5% DMSO. Each test plate contained variouse controls, induction positive controls (1mM phenobarbital), cytotoxicity positive controls ([…] aflatoxin B1), vehicle controls (0.5% DMSO), and total lysis controls (0.5% DMSO). Cell morphology images were taken using an Essen IncuCyte FLR automated microscope, with six 96-well plates imaged in about 24 minutes. Images were captured and exported and JPEG files. Spent culture media was transfered to black-well plates for the LDH assay, and remaining media was sorted at -80 C for later use. Cells were treated with RLT buffer and frozen until shipped for gene expression analysis. Total RNA was isolated from the cell suspension in 75 uL of Buffer RLT (Qiagen, Germantown, MD 20874) by Quintiles/Expression Analysis (Durham, NC) using a custom isolation procedure. Total RNA from each plate well was transferred to a preamplification plate. Fluidigm's 96.96 Dynamic ArrayTM (Fluidigm, Amsterdam, the Netherlands) technology was used for gene expression analyses by quantitative reverse transcription polymerase chain reaction (qRT-PCR, performed by Quintiles/Expression Analysis, Durham, NC)89. Standard TaqManTM Assays (Applied Biosystems/ThermoFisher Scientific, Foster City, CA) were used to assess the expression of 93 genes selected based on their selectivity and sensitivity to important hepatic receptors known to be modulated by environmental chemicals; importance in human hepatocyte functionality; and hepatotoxicity. […]
With `CCCN(CC)CC1COC2(CCC(C(C)(C)C)CC2)O1` (stereo not given), the molecule was called inactive.
On the same count and under the same terms, for `CC(C)C1(C)N=C(c2ncccc2C(=O)O)NC1=O` (stereo not given) the value was “inactive”.
With `CSC(=O)c1c(C(F)F)nc(C(F)(F)F)c(C(=O)SC)c1CC(C)C`, the AC50 is 86.8 µM (active).
On to `CCN(CC)c1nc(C)cc(OP(=S)(OC)OC)n1`, for which the call was inactive.
In the case of `CNC(=O)N(C)c1nnc(C(C)(C)C)s1`, the call was inactive.
For `CCOP(=S)(OCC)Oc1nc(Cl)n(C(C)C)n1`, the AC50 is 24.7 µM (active).
For the molecule `CCNP(=S)(OC)O/C(C)=C/C(=O)OC(C)C` (stereo not given), the outcome was inactive.
On the same count and under the same terms, for `Cc1nc(N(C)C)nc(OC(=O)N(C)C)c1C` the value was “inactive”.
Regarding `CC(C)NC(=O)N1CC(=O)N(c2cc(Cl)cc(Cl)c2)C1=O`, the AC50 was 17 µM (active).
For `CNC(=O)Oc1cccc2ccccc12`, the result was inactive.
Regarding `CCCCOCN(C(=O)CCl)c1c(CC)cccc1CC`, the outcome was inactive.
On the same count and under the same terms, for `Cc1c(COC(=O)[C@@H]2[C@H](/C=C(\Cl)C(F)(F)F)C2(C)C)cccc1-c1ccccc1` the value was “inactive”; for `CC1(C)CCC(=Cc2ccc(Cl)cc2)C1(O)Cn1cncn1` (stereo not given), “inactive”.
For the molecule `Cn1c(-c2ccccc2)cc(-c2ccccc2)[n+]1C`, the concentration at half-maximal activity (AC50) was 50 µM (active).
Consider `CCCC(=NOCC)C1=C(O)CC(CC(C)SCC)CC1=O` (stereo not given), for which the molecule was classed as inactive.
Still for that read-out and setting: for `CC(C)N1C(=O)c2ccccc2NS1(=O)=O` the value was “inactive”; for `COCC(C)N(C(=O)CCl)c1c(C)csc1C` (stereo not given), “inactive”.
Take `CN=C=S`: the outcome was inactive.
Same read-out and setting: for `N#Cc1c(Cl)cccc1Cl` the value was “inactive”.
Take `CN/C(=N\[N+](=O)[O-])NCc1cnc(Cl)s1`: the molecule was called inactive.
Same read-out and setting: the value for `Clc1cccc(C(Cl)(Cl)Cl)n1` was “inactive”; that for `COc1cc(Cl)c(OC)cc1Cl` was “inactive”; that for `COC(=O)c1c(C(F)F)nc(C(F)(F)F)c(C2=NCCS2)c1CC(C)C` was “inactive”.
Take `CCOc1nc(C(Cl)(Cl)Cl)ns1`: the AC50 is 0.644 µM (active).
Consider `CC1(C)C(C(=O)OC(C#N)c2cccc(Oc3ccccc3)c2)C1(C)C` (stereo not given), for which the molecule was called inactive.
Same read-out and setting: the value for `CCOc1nc(F)cc2nc(S(=O)(=O)Nc3c(Cl)cccc3Cl)nn12` was “inactive”; that for `COP(=S)(OC)Oc1ccc([N+](=O)[O-])c(C)c1` was “inactive”; that for `Nc1c(Cl)c(Cl)nc(C(=O)O)c1Cl` was “inactive”.
For the molecule `CO/N=C(/C1=NOCCO1)c1ccccc1Oc1ncnc(Oc2ccccc2Cl)c1F`, the AC50 was 24.9 µM (active).
`O=C1C2CC=CCC2C(=O)N1SC(Cl)(Cl)Cl` (stereo not given): the molecule was classed as inactive.
Same read-out and setting: for `CC1(C)CON(Cc2ccccc2Cl)C1=O` the value was “inactive”.
The same measure, in the same setting: for `N#CN=C1SCCN1Cc1ccc(Cl)nc1` the value was “inactive”.
With `N#Cc1c[nH]cc1-c1cccc2c1OC(F)(F)O2`, the concentration at half-maximal activity (AC50) was 71.8 µM (active).
On to `COCc1cnc(C2=NC(C)(C(C)C)C(=O)N2)c(C(=O)O)c1` (stereo not given), for which the call was inactive.
The same measure, in the same setting: for `CC(C)Oc1cccc(NC(=O)c2ccccc2C(F)(F)F)c1` the value was “inactive”; for `COC(=O)NS(=O)(=O)c1ccc(N)cc1`, “inactive”; for `COc1cc(OC)nc(NC(=O)NS(=O)(=O)c2ncccc2OCC(F)(F)F)n1`, “inactive”.
The same measure, in the same setting: for `COC(=O)NC(=S)Nc1ccccc1NC(=S)NC(=O)OC` the value was “inactive”.
Regarding `CCC(C)n1c(=O)[nH]c(C)c(Br)c1=O` (stereo not given), the AC50 is 29 µM (active).
As to `CCSC(=O)N1CCCCCC1`, the call was inactive.
